An excerpt weighted towards active compounds, which were near 2.3% of everything screened.
V-ATPase pHluor: alters yeast V-ATPase proton transport | S. cerevisiae, pHLuorin cytosolic pH fluorescence | response, % at 10 µM | 350,000 compounds, 0.37% hits | AID 504577; in the data active = response mostly above about 7.3%, no sharp cut-off; inactive = mostly below about 5.4%; note: actives read high
ADAM17 inh: ADAM17 inhibition, QFRET primary screen; P78536; recombinant ADAM17, EDANS/DABCYL FRET peptide cleavage; inhibition, % at 6.95 µM; 370,000 compounds, 0.83% hits;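 active = inhibition above the mean of compounds lying between control limits plus 3 SD, set per campaign, cut at about 8.5% in these data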;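 note: 0% = DMSO-only wells as the low control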
proKLK7 act: activates the human kallikrein-7 zymogen; P49862; purified proKLK7, EDANS-DABCYL substrate fluorescence; 100% is mature enzyme control, 0% vehicle; activation, % at 7 µM; 370,000 compounds, 0.9% hits;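 active = activation above the mean of all tested compounds plus 3 SD, computed per campaign excluding outliers beyond control limits, cut at about 13% in these data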
Target sequence (P49862 whole entry, looked up): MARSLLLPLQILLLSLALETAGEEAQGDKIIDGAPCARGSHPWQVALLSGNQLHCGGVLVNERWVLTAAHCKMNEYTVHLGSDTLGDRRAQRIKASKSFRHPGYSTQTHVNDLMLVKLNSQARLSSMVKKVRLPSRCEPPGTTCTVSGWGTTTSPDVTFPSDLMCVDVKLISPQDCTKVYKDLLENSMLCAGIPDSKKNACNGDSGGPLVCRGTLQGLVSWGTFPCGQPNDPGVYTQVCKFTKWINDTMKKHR
ADAM10 inh: inhibits human ADAM10; recombinant ADAM10, EDANS/DABCYL FRET peptide cleavage, 3 h; inhibition, % at 7 µM; 370,000 compounds, 0.62% hits;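 active = inhibition above a per-campaign cutoff equal to the mean of compounds falling between control-based bounds plus 3 SD, cut at about 20% in these data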;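 note: 0% = DMSO wells while the 100% control is not disclosed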
ADAM10 confirm: human ADAM10 inhibition, confirmation. shares compounds with ADAM10 inh. ADAM10 QFRET peptide cleavage, EDANS fluorescence. inhibition, % at 6.95 µM. 2,100 compounds, 1% hits. AID 743208;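 active = inhibition above about 20% chosen separately for each screening run, limit read from the data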;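 note: 0% = DMSO wells and 100% = marimastat wells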
ADAM17 ctr: inhibits human ADAM17 in ADAM10 exosite counter-screen; shares compounds with ADAM10 inh; ADAM17 QFRET peptide cleavage, EDANS fluorescence; inhibition, % at 6.95 µM; 2,100 compounds, 0.5% hits;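 active = mean triplicate inhibition above the solvent-only control wells' mean plus 3 SD, cut at about 12% in these data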;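 note: 0% = DMSO wells and 100% = marimastat wells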
ADAM10 counter: inhibits human ADAM10 in ADAM17 exosite counter-screen; recombinant ADAM10, EDANS/DABCYL FRET peptide cleavage, 3 h; AID 743256; shares compounds with ADAM17 inh; inhibition, % at 6.95 µM; 2,900 compounds, 47% hits;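 active = mean inhibition over the triplicate runs exceeds the activity threshold set in the earlier primary screen, cut at about 20% in these data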;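 note: 0% = DMSO wells and 100% = marimastat wells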
ADAM17 confirm: confirmation of inhibitors of human ADAM17; shares compounds with ADAM17 inh; 2,900 compounds, 65% hits; inhibition, % at 6.95 µM; recombinant ADAM17, EDANS/DABCYL QFRET peptide cleavage;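 active = mean inhibition across replicates above the hit cutoff set in the primary screen, cut at about 8.5% in these data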;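 note: 0% = DMSO wells and 100% = marimastat wells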
Starred values were filed as active, the others as inactive.

`CC[C@H](C)/C=C(C)/C=C/C(=O)Cc1cc(O)c(C)c(O)c1C=O` gave V-ATPase pHluor -1, ADAM17 inh -11, proKLK7 act 1 and ADAM10 inh -60.
O=C1OCCN1C(=O)[C@H]1[C@H](c2ccc([N+](=O)[O-])cc2)C(c2ccc(F)cc2)=NN1c1ccc(Br)cc1 was read as V-ATPase pHluor 1, ADAM17 inh 9.2*, proKLK7 act -1, ADAM10 inh 22*, ADAM10 confirm 14, ADAM17 ctr 4, ADAM10 counter 20* and ADAM17 confirm 13*.
For COC(=O)c1cc(OC)c(OC)cc1N=CC1=C(O)CC(C)(C)CC1=O the results were V-ATPase pHluor -1, ADAM17 inh -5, proKLK7 act -1 and ADAM10 inh -6.
Cc1cccc(C(O)c2ncc(-c3cccc(C(F)(F)F)c3)[nH]2)c1C (stereo not given) was read as ADAM17 inh 15*, proKLK7 act 1, ADAM10 inh 22*, ADAM10 confirm 2, ADAM17 ctr 0, ADAM10 counter 5 and ADAM17 confirm 7.
CCCc1nc2ccccc2c(C(=O)OC(C)C(=O)NCc2ccc3c(c2)OCO3)c1CC (stereo not given) was read as V-ATPase pHluor -1, ADAM17 inh 10*, proKLK7 act 0, ADAM10 inh 27*, ADAM10 confirm 3, ADAM17 ctr 1, ADAM10 counter 25* and ADAM17 confirm 12*.
Screening CSc1cccc(NC(=O)CCCOc2ccc(Cl)cc2C)c1 returned V-ATPase pHluor -2, ADAM17 inh 19*, proKLK7 act -1, ADAM10 inh 31*, ADAM10 confirm 14, ADAM17 ctr 5, ADAM10 counter 38* and ADAM17 confirm 19*.
Screening Cc1ccccc1NC(=O)CSc1nc(N)c(C#N)c(-c2cccs2)c1C#N returned V-ATPase pHluor 1, ADAM17 inh -12, proKLK7 act -7 and ADAM10 inh -70.
For N=c1c2c(ccn1Cc1ccccc1)Oc1ccc3ccccc3c1C2c1ccccc1 (stereo not given) the results were ADAM17 inh 7 and ADAM10 inh 18.
COc1cccc(OCc2nnc(SCC(=O)OCc3ccccc3)o2)c1 was read as V-ATPase pHluor 2, ADAM17 inh 1, proKLK7 act 0 and ADAM10 inh 5.
For CN(C)c1cccc(/C=C2\CC3(OC(=O)c4ccco4)CCCN2C3)c1 (stereo not given) the results were ADAM17 inh -4, proKLK7 act 0 and ADAM10 inh -4.
Screening CSc1cccc(NC(=O)/C=C/c2ccc(Cl)cc2)c1 returned V-ATPase pHluor 2, ADAM17 inh 14*, proKLK7 act 1, ADAM10 inh 22*, ADAM10 confirm 13, ADAM17 ctr 3, ADAM10 counter 45* and ADAM17 confirm 16*.
For Cc1cc(C)c(Nc2cc(S(=O)(=O)O)c(N)c3c2C(=O)c2ccccc2C3=O)c(C)c1 the results were V-ATPase pHluor -2, ADAM17 inh 8.7*, proKLK7 act 0, ADAM10 inh 23*, ADAM10 confirm 4, ADAM17 ctr -2, ADAM10 counter 36* and ADAM17 confirm 17*.
For COc1ccccc1CCn1cnc(-c2cccc(Br)c2)c1CC(C)C the results were ADAM17 inh 1, proKLK7 act 0 and ADAM10 inh 0.
COC(=O)[C@]12C[C@H](CC(=O)NCc3cccc4ccccc34)C(=O)N(Cc3ccco3)C1=C[C@H](C(C)(C)C)O[C@@H]2C was read as ADAM17 inh 9.4*, proKLK7 act 0, ADAM10 inh 24*, ADAM10 confirm 8, ADAM17 ctr 3, ADAM10 counter 32* and ADAM17 confirm 15*.
`CCC(C)NS(=O)(=O)c1ccc(NC(=O)C(Sc2ccccc2)c2ccccc2)cc1` (stereo not given) gave V-ATPase pHluor 2, ADAM17 inh 20*, proKLK7 act 0, ADAM10 inh 41*, ADAM10 confirm 8, ADAM17 ctr 3, ADAM10 counter 42* and ADAM17 confirm 22*.
For CC(C)[C@@H](C)/C=C/[C@@H](C)[C@H]1CC[C@@H]2[C@]1(C)CCC1[C@]23C=C[C@]2(C[C@@H](O)CC[C@]12C)N(c1cnccn1)O3 (stereo not given in full) the results were ADAM17 inh 5, proKLK7 act 0 and ADAM10 inh 1.
Cc1cccc(-n2ncc3c(NCc4cccs4)ncnc32)c1 was read as V-ATPase pHluor 0, ADAM17 inh 12*, proKLK7 act 0, ADAM10 inh 23*, ADAM10 confirm 3, ADAM17 ctr 0, ADAM10 counter 12 and ADAM17 confirm 9.6*.
Nn1c(SCC(=O)Nc2ccc(C(=O)O)cc2)nnc1-c1ccco1 was read as ADAM17 inh 0, proKLK7 act 0 and ADAM10 inh -4.
Screening O=C(Nc1ccc(OC(F)F)c(Cl)c1)C(c1ccccc1)c1ccccc1 returned V-ATPase pHluor 5, ADAM17 inh 14*, proKLK7 act 0, ADAM10 inh 28*, ADAM10 confirm 7 and ADAM17 ctr 4.
Screening Cc1ccc(S(=O)(=O)N2CCC(=O)N2)cc1 returned V-ATPase pHluor 0, ADAM17 inh 0, proKLK7 act 0, ADAM10 inh 28*, ADAM10 confirm 12 and ADAM17 ctr 1.
`C[C@@H]1CN([C@@H](C)CO)C(=O)Cc2cc(NC(=O)Nc3ccc(C(F)(F)F)cc3)ccc2O[C@@H]1CN(C)S(=O)(=O)c1ccc(Cl)cc1` gave V-ATPase pHluor -3, ADAM17 inh 15*, proKLK7 act 0, ADAM10 inh 35*, ADAM10 confirm 9, ADAM17 ctr 3, ADAM10 counter 51* and ADAM17 confirm 27*.
O=C(CNC(=S)N(Cc1ccccc1)Cc1cccs1)NCc1ccc(F)cc1 was read as V-ATPase pHluor 2, ADAM17 inh -2, proKLK7 act -1 and ADAM10 inh 2.
`CC(C)(C)c1ccc(-c2cc(-c3ccccc3O)[nH]n2)cc1` gave V-ATPase pHluor 0, ADAM17 inh 17*, proKLK7 act 0, ADAM10 inh 34*, ADAM10 confirm 11, ADAM17 ctr 4, ADAM10 counter 22* and ADAM17 confirm 11*.

Source: PubChem BioAssay (several laboratories)
